MCF10A rereplic: induces DNA re-replication in MCF 10a normal breast cells; Potency, µM (series often up to 46.1 µM), hits mostly activators; 350,000 tested, 2.9% active; MCF 10A DNA re-replication, Hoechst nuclear intensity, 48 h; further: nearly all actives have a fitted effect of over 50% in size
RORgamma inh: inhibitors of mouse ROR gamma transcriptional activity; P51450; Drosophila S2 Gal4-RORgamma UAS-luciferase reporter, 20 h; Potency, µM (titrated, usually from 53.6 µM), actives largely listed as inhibitors; 310,000 tested, 5.4% active; further: nearly all actives have a fitted effect of over 60% in size
Target sequence (P51450 whole entry, looked up, the tested form may be a part): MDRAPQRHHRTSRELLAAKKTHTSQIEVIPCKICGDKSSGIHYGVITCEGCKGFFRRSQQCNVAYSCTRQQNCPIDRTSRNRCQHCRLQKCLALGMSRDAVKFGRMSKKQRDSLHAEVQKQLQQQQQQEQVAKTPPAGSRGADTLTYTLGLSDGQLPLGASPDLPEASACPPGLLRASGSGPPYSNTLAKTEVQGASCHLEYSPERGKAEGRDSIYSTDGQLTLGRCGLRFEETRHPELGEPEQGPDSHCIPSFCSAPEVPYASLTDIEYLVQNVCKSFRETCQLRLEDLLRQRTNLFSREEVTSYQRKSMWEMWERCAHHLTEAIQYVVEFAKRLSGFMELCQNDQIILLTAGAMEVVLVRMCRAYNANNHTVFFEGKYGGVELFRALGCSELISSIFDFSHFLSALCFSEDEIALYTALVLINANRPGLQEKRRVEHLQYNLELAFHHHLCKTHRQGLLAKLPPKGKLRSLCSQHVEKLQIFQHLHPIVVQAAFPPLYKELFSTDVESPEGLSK
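ROR gamma transcriptional activity was tracked as Gal4-UAS luciferase output in stably transfected Drosophila Schneider cells, with compound added 1 hr before 700 uM copper sulfate induction and a 20 hr ambient-temperature incubation.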
VP16 counter: counter-screen for ROR gamma inhibitors: Gal4-VP16 reporter | Drosophila S2 Gal4-VP16 UAS-luciferase, luminescence, 20 h | Potency, µM (top dose mostly 53.6 µM), actives largely listed as inhibitors | 310,000 tested, 3.5% active;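 further: Gal4-VP16 expression switched on by copper sulfate through the metallothionein promoter; nearly all actives have a fitted effect of over 50% in size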
SW480 rerep: inducers of DNA re-replication in SW480 colon cancer cells; SW480 DNA re-replication, Hoechst DNA content imaging, 48 h; Potency, µM (series often up to 46.1 µM), hits mostly activators; 340,000 tested, 1.8% active; further: nearly all actives have a fitted effect of over 55% in size
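Treated cells incubate 48 hr (37 C, 5% CO2), are stained 40 min with Hoechst, and nuclear fluorescence is enumerated; a rise in nuclei with high DNA signal marks re-replication.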
IL1B secr inh: blocks inflammasome-driven IL-1 beta release | activity change, % at 57.5 µM | 360,000 tested, 4.7% active | THP-1 LPS/ATP IL-1B secretion, AlphaLISA, 16 h; active compounds read low; in the data active means activity change below about -50%; inconclusive means mostly about -30% to -49%
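Secreted IL-1B measured by AlphaLISA bead assay after 16 h compound exposure of THP-1 cells; compounds (final up to 57.5 uM) added 1 h before LPS (250 ng/mL) and ATP (1.25 mM) stimulation; lower signal means less secretion.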
Each line names hits and unclear results; the compound was inactive in the other large screens. Only some compounds are listed: those with a hit (about 11% of all), similar ones and a draw of the others. Unless noted, the call rests on the fitted dose curve; in most records, active means well fitted curve in the direction sought with a large enough effect; inconclusive means small, poorly fitted or top-dose-only effect, or another doubt; inactive means no such curve, though single readings can be large; an effect the other way counts as inactive or inconclusive.

COc1ccc(NC(=O)NCCCCc2ccccc2)cc1	none
COc1cccc(C2CC(=O)N3CN(c4ccccc4F)CSC3=C2C#N)c1 (stereo not given)	none
C/C(N)=C(/C#N)C(=O)COC(=O)CCSc1ccccc1Cl	RORgamma inh 11µM, VP16 counter inconclusive
CCCCN1CN(S(=O)(=O)c2ccc(OC)cc2)c2nc3ccccc3nc21	none
CC1CN(S(=O)(=O)c2cccc(C(=O)OCc3cc(=O)oc4cc(O)ccc34)c2)CC(C)O1 (stereo not given)	none
O=C(c1ccco1)N1CCC[C@@]2(CCN(C(c3ccccc3)c3ccccc3)C2)C1	VP16 counter inconclusive (no result: MCF10A rereplic, SW480 rerep, IL1B secr inh)
O=C(CCNS(=O)(=O)c1ccccc1)NNC(=O)COc1ccccc1F	none (no result: RORgamma inh, VP16 counter)
Cc1ccc(NC(=O)c2cc3c(s2)CCCC3)cc1	RORgamma inh inconclusive, IL1B secr inh -53
O=C(NC1CCCCC1)C(c1ccc2ncccc2c1)N(Cc1cccs1)C(=O)c1cccs1 (stereo not given)	IL1B secr inh inconclusive
Cc1ccc(S(=O)(=O)Nc2cccc3c2O[C@H](CN(C)C(=O)Nc2cccc4ccccc24)[C@H](C)CN([C@H](C)CO)C3=O)cc1	IL1B secr inh inconclusive (no result: RORgamma inh, VP16 counter)
COC(=O)c1ccc(Cl)c(NS(=O)(=O)c2ccc3c(c2)OCCO3)c1	MCF10A rereplic inconclusive, SW480 rerep 18µM
CCN(CC)CCCNc1cc(C)nc2cc(-c3cccs3)nn12	MCF10A rereplic inconclusive, RORgamma inh 11.2µM, VP16 counter inconclusive, SW480 rerep inconclusive, IL1B secr inh -101.4
Cc1ccc(-n2ncc3c(=O)n(-c4ccc(C)c(C)c4)c(C)nc32)cc1	VP16 counter inconclusive
CC(=O)OCCCNc1cc(Sc2nc3ccccc3s2)c2nonc2c1[N+](=O)[O-]	MCF10A rereplic inconclusive, RORgamma inh 3.5µM, VP16 counter 5µM, IL1B secr inh inconclusive
CCN(CC)c1ccc(C(=O)NC(=S)N2CCN(Cc3ccc4c(c3)OCO4)CC2)cc1	MCF10A rereplic inconclusive, RORgamma inh 6.31µM, VP16 counter 7.08µM
Cc1[nH]c(=O)[nH]c(=O)c1S(=O)(=O)Nc1ccc(Br)cc1F	none
O=C(COc1ccccc1-c1ccccc1)NCCN1C(=O)S/C(=C\c2cccnc2)C1=O	MCF10A rereplic inconclusive, VP16 counter 20µM (no result: SW480 rerep)
O=C(Cc1ccccc1)NC(=S)Nc1ccc(OC(F)F)cc1	RORgamma inh 20µM, VP16 counter 11µM
CCOc1ccc2cc(C(=O)c3ccccc3)c(=O)oc2c1	none
COc1ccc(CCNCc2ccc(OCc3ccccc3)cc2)cc1	MCF10A rereplic inconclusive, IL1B secr inh -99
COc1ccc(Sc2nc(-c3ccccn3)ncc2OC)cc1	MCF10A rereplic inconclusive, RORgamma inh 2.2µM, VP16 counter 8.9µM, SW480 rerep 9.2µM
Cc1ccc2c(CC(=O)NNC(=O)c3ccccc3O)coc2c1	SW480 rerep inconclusive (no result: RORgamma inh, VP16 counter)
CCOc1ccc(NC(=O)CN(C)C(=O)c2ccc3[nH]c4c(c3c2)CC(C)CC4)cc1OCC (stereo not given)	none (no result: RORgamma inh, VP16 counter)
COc1cc(OC)c(OC)cc1/C=C/C(=O)OCC(=O)Nc1c(C)n(C)n(-c2ccccc2)c1=O	none (no result: RORgamma inh, VP16 counter)
COc1ccc(-c2sc3ccc(N4CCOCC4)cc3c2C#CCCO)cc1	MCF10A rereplic inconclusive (no result: RORgamma inh, VP16 counter)
Cc1ccc2c(c1)c1nc3ccccc3nc1n2CCN1CCOCC1	MCF10A rereplic inconclusive, SW480 rerep inconclusive, IL1B secr inh -58.3
COc1cccc(OC)c1C1=Nn2c(nnc2-c2ccccc2C)SC1	none (no result: MCF10A rereplic, SW480 rerep, IL1B secr inh)
COC(=O)[C@]12CCCCC=C1N(Cc1ccco1)C(=O)[C@H](CC(=O)N1CCOCC1)C2	none (no result: MCF10A rereplic, RORgamma inh, VP16 counter, SW480 rerep)
CCOC(=O)Cn1nc(/C=C/c2ccccc2)ccc1=O	VP16 counter 14µM
COc1ccc(C(=O)/C=C/C(=O)N(CC(=O)NCCC(C)C)Cc2cccs2)c(O)c1	RORgamma inh inconclusive, VP16 counter inconclusive, SW480 rerep inconclusive, IL1B secr inh -88
COc1ccc(NC(=O)CCNC(=O)C2CCN(S(=O)(=O)c3ccccc3)CC2)cc1OC	none (no result: MCF10A rereplic, RORgamma inh, VP16 counter, SW480 rerep)
CC(C)Oc1ccc(Cn2c(-c3ccco3)n[nH]c2=S)cc1	RORgamma inh 2.82µM, VP16 counter 4.47µM
N#C/C(=C/c1ccc(N2CCCCCC2)o1)c1cccc(F)c1	MCF10A rereplic inconclusive, VP16 counter inconclusive, SW480 rerep inconclusive
C[C@@H]1CN([C@H](C)CO)C(=O)CCCn2nncc2CO[C@@H]1CN(C)S(=O)(=O)c1ccccc1	none (no result: MCF10A rereplic, RORgamma inh, VP16 counter, SW480 rerep)
